Laboratory results: the supplement of paper PMC6555819

Key:
Assay in all cases: PBM binding z-score (relative to random genomic background probes); higher = stronger binding; sequences stand for … in GC…GCGATTGACAGCGTAGAATGAAGG
[1] = test system: FXR:RXRa (NR concentration 270 nM, RXRa partner concentration 90 nM)
Method in brief: (§1)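 On custom Agilent 4×180K arrays, double-stranded probes with 34-nt variable regions carried direct-repeat seeds, single-nucleotide variants, half-site ablations or random human genomic background. Ligand-free nuclear receptor dimers were applied for 1 h, and binding was read with antibodies against each partner (one per run). Binding z-scores come from regression-normalized fluorescence, with the random background probes as reference.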

[2] = test system: LXRa:RXRa (NR concentration 270 nM, RXRa partner concentration 90 nM)
Method in brief: as §1

[3] = test system: LXRa homodimer (NR concentration 270 nM)
Method in brief: as §1

[4] = test system: LXRb:RXRa (NR concentration 270 nM, RXRa partner concentration 90 nM)
Method in brief: as §1

[5] = test system: LXRb homodimer (NR concentration 270 nM)
Method in brief: as §1

[6] = test system: PPARa:RXRa (NR concentration 270 nM, RXRa partner concentration 90 nM)
Method in brief: as §1

[7] = test system: PPARg:RXRa (NR concentration 180 nM, RXRa partner concentration 90 nM)
Method in brief: as §1

[8] = test system: PPARg:RXRa 270nM:90nM, anti-RXR (NR concentration 270 nM, RXRa partner concentration 90 nM)
Method in brief: as §1

[9] = test system: PPARg:RXRa 30nM:10nM, anti-RXR (NR concentration 30 nM, RXRa partner concentration 10 nM)
Method in brief: as §1

[10] = test system: PPARg:RXRa 90nM:30nM, anti-RXR (NR concentration 90 nM, RXRa partner concentration 30 nM)
Method in brief: as §1

Sequence | PBM binding z-score [1] | PBM binding z-score [2] | PBM binding z-score [3] | PBM binding z-score [4] | PBM binding z-score [5] | PBM binding z-score [6] | PBM binding z-score [7] | PBM binding z-score [8] | PBM binding z-score [9] | PBM binding z-score [10]
CCTCGGAGGACAACAGGAGGTCAGAGCGGCCAGA | 1.36 | 2.25 | 2.24 | 1.42 | -0.43 | 2.09 | 0.411 | 0.182 | -0.715 | -0.31
CCTACTGAGCCAAAGGTCATTGATTCCAATGCTC | 5.45 | 5.55 | 4.66 | 5.13 | 2.18 | 5.53 | 8.72 | 8.74 | 7.32 | 9.2
GCATATAGGGAATACAAGGTGAAAGTCCGATTGT | 0.23 | -0.211 | -0.101 | -0.103 | -0.489 | 0.924 | 0.818 | 0.797 | 0.0214 | 0.338
GATACAGGGCCAGCTAGAGGCCAGAGTATGGAAA | -0.612 | -0.872 | -0.883 | -1.08 | -1.43 | -0.738 | 0.208 | -0.6 | -0.543 | -0.645
ATCTCTAGGTAACAAGTTCAGCGAAAGAGAGGAC | 0.684 | 0.959 | 0.732 | 0.934 | 1.33 | 2.01 | 1.88 | 2.43 | 0.884 | 2.22
CCTCGGAGGACACAAGGTCAGAGCTGTCCGCTTT | 1.95 | 2.18 | 0.422 | 1.25 | -0.693 | 2.17 | 0.424 | 1.15 | -0.626 | 0.468
ACAGACAGGTGAGAGAAGGTAACTCAGCTGGACG | 0.34 | -0.0792 | -0.413 | -0.366 | -0.81 | 0.165 | 0.832 | -0.247 | 0.0838 | 0.154
ACTCGGCGGACAAAGGTCAGAGCTACGCCAGTGA | 3.34 | 3.79 | 1.32 | 2.86 | -0.304 | 4.34 | 4.89 | 5.97 | 3.53 | 5.74
ATCTCTAGGTCAAGTTCAGTGAAAGATCGATAGA | 5.11 | 5.65 | 4.79 | 3.98 | 3.26 | 4.74 | 5.82 | 5.4 | 2.79 | 4.77
ACAGATAGGTGATGAAGGTAACTCAGGCTATCAT | -0.192 | -0.132 | -0.27 | -0.29 | -0.768 | 0.548 | 0.643 | 0.541 | 0.412 | 0.624
GGAACGAGGGCAAGTTGGTAGCAGAGTTTGATGG | 0.88 | 0.565 | -0.29 | 0.202 | -0.428 | 1.58 | 0.752 | 0.875 | -0.334 | 0.0314
TCTTGTAGATCAAGCAGGTTAAGAATGCCTGAGT | 0.16 | 0.304 | -0.202 | 0.114 | -0.543 | 0.658 | -0.22 | 1.1 | 2.61 | 1.83
TAGCCTAGGTCAGATTGGGCCAGTATACGCTATA | 2.65 | 1.25 | -0.472 | 0.995 | -0.0361 | 1.43 | 0.564 | 0.735 | -0.437 | -0.114
CGAACCAGGTCATTGACAGGACAGTGAATAGTAA | 5.53 | 3.65 | 0.747 | 2.7 | 0.324 | 4.37 | 4.46 | 4.07 | 0.956 | 2.96
TCATATAGGTAAAAGGTAAAAGTCGGTGTGGTAA | 1.72 | 1.53 | 0.146 | 1.47 | 0.114 | 4.59 | 7.89 | 7.76 | 7.87 | 8.16
TCTGCCAGGTCAACGATGGTCAGCTAATCTGCTA | 4.25 | 3.33 | 0.136 | 2.23 | 0.15 | 3.46 | 2.13 | 2.8 | 1.53 | 2.04
CATACAGGGTCAGCTGGGCCAGAGTAGGGACGGC | 4.32 | 3.28 | -0.0929 | 2.08 | 0.0372 | 4.46 | 2.85 | 3.35 | 0.594 | 2.16
CGTACTAGGTCATCCAGGACAGTGAATACATTGA | 4.17 | 2.58 | 0.958 | 2.46 | 0.292 | 4.53 | 6.87 | 5.33 | 3.15 | 5.25
GGAACGAGGGCATTGGAGTTGATAGCATGGCGAT | 0.624 | 1.25 | -0.304 | -0.0971 | -0.75 | 1.36 | 0.831 | 0.611 | -0.313 | -0.0775
GCTATTAGTTGAAAGGGCGACCGAATGATTCTCG | -0.184 | 0.0609 | -0.118 | 0.0118 | -0.239 | 0.973 | 1.72 | 3.27 | 1.2 | 3.05
ATATGTAGGCTAAGGGTCATTCAGGTTGGTTCGC | 3.79 | 3.76 | 1.84 | 3.73 | 1.39 | 6.17 | 10.2 | 8.9 | 9.28 | 9.65
TCATATAGGTAACTGCTAGGTGAAAGTCCGATCT | 1.07 | 1.19 | 0.0877 | 0.852 | -0.244 | 1.75 | 1.11 | 2.52 | 3.76 | 3.29
TCATGTAGATCAAGCAGGTTAAGAAAGCCTGAGT | 0.865 | 0.684 | -0.0467 | 0.774 | -0.523 | 0.929 | -0.116 | 1.74 | 3.28 | 2.36
CGAACTAGGTCATTGACAGGACATTGAATAGTAA | 3.53 | 3.53 | 1.19 | 2.32 | 0.107 | 4.56 | 7.27 | 6.42 | 4.27 | 5.95
AATACAGGGTCATCGTGGGCCAGAGTACGCACAG | 7.26 | 6.08 | 2.41 | 4.65 | 0.911 | 5.96 | 6.73 | 5.81 | 2.73 | 4.56
